Data from PubChem BioAssay (Tox21).
Where “and” joins values, the source holds several entries; their conditions need not be identical. Identical values can stand only once. Inconclusive results are not listed. A call without a number means that no potency is given here. Calls of active or inactive are those of the source. Unless noted, calls follow the shape of the dose curve; as a rule, active = well fitted curve in the direction sought with a large enough effect in the repeat runs; inconclusive = weak or mixed curves; inactive = no such curve, though single readings can be large; an effect the other way counts as inactive or inconclusive.

Tests used:
[1] = A CellTox Green Cytotoxicity Assay to monitor cytotoxicity in HepG2 cells - 8 hour (AID 1224890); also: nearly all actives have a fitted effect of over 45% in size
Outline: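 Real-time cytotoxicity: fluorescence of a cell-impermeant cyanine dye binding DNA of dead HepG2 cells, measured repeatedly (0–40 h) during compound exposure at 37 C. Cells seeded 600/well with reagent, dosed after 5 h.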

[2] = qHTS assay to identify small molecule antagonists of the estrogen receptor alpha (ER-alpha) signaling pathway using the BG1 cell line in the presence of 0.1 nM 17-beta-estradiol - cell viability counter screen (AID 1259241); also: nearly all actives have a fitted effect of over 40% in size
Outline: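 Live-cell protease activity (CellTiter-Fluor fluorescence, 30 min) was read in the same wells after VM7Luc4E2 cells had been exposed to compounds with 0.1 nM 17beta-estradiol for 22 hr at 37C.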

[3] = qHTS assay to identify small molecule antagonists of the androgen receptor (AR) signaling pathway using the MDA cell line in the presence of 0.5 nM R1881 - cell viability counter screen (AID 1259242); also: nearly all actives have a fitted effect of over 45% in size
Outline: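 Live-cell protease activity was measured by CellTiter-Fluor fluorescence after 30 min. Before that, MDA-kb2 MMTV-luciferase cells had 16 hr at 37C without CO2, exposed to test compounds and 0.5 nM R1881 final.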

[4] = biological target: Androgen receptor (Homo sapiens) (UniProt P10275); test: qHTS assay to identify small molecule antagonists of the androgen receptor (AR) signaling pathway using the MDA cell line in the presence of 0.5 nM R1881 (AID 1259243); also: nearly all actives have a fitted effect of over 50% in size
Androgen receptor (Homo sapiens), sequence (P10275 whole entry, looked up): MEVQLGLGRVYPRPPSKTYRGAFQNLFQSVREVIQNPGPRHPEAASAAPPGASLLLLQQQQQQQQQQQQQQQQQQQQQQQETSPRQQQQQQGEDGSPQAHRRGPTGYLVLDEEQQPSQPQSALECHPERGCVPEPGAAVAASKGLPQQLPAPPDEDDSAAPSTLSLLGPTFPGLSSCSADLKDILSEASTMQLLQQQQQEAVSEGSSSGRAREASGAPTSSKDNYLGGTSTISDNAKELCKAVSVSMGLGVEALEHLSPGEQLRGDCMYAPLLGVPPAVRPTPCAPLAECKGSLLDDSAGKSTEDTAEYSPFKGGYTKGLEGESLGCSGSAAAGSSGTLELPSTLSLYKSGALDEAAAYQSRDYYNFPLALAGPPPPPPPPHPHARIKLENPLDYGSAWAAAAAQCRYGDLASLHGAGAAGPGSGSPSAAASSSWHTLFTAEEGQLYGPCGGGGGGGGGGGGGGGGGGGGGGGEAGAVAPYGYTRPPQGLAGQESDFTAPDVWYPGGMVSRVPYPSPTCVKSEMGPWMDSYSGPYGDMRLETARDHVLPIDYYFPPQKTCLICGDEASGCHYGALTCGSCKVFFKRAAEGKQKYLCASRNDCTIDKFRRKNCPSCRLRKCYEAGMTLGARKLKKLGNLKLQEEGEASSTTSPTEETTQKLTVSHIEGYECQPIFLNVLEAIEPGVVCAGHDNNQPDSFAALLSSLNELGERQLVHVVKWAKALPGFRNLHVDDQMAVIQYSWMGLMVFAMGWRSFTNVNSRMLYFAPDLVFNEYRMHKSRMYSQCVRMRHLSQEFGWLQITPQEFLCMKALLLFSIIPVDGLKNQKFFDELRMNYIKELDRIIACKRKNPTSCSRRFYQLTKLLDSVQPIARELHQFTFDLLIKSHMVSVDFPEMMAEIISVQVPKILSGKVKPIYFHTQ
Outline: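 Luminescent reporter readout (ONE-Glo, 30 min, room temperature) after 16 hr co-treatment of MDA-kb2 cells with test compounds and 0.5 nM R1881 final, at 37C without CO2. The MMTV-driven luciferase responds to both AR and GR.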

[5] = biological target: Estrogen receptor (Homo sapiens) (UniProt P03372); test: qHTS assay to identify small molecule antagonists of the estrogen receptor alpha (ER-alpha) signaling pathway using the BG1 cell line in the presence of 0.1 nM 17-beta-estradiol (AID 1259244); also: nearly all actives have a fitted effect of over 50% in size
Estrogen receptor (Homo sapiens), sequence (P03372 whole entry, looked up): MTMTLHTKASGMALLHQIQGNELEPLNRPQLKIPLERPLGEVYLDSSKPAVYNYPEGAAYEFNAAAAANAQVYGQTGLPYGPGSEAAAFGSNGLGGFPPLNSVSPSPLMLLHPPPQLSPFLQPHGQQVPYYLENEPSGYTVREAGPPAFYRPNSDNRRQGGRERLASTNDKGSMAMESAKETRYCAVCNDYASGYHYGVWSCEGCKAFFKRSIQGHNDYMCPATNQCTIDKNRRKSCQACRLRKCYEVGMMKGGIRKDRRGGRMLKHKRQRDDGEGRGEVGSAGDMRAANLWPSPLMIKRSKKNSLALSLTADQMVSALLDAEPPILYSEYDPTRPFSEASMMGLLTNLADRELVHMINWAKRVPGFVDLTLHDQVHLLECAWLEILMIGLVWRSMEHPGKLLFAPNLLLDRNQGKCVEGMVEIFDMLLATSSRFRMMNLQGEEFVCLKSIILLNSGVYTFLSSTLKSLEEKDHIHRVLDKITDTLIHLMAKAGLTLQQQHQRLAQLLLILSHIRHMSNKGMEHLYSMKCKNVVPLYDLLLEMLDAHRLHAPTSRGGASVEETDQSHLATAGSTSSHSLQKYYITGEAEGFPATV
Outline: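 Luciferase luminescence (ONE-Glo, 30 min at room temperature) was read after 22 hr at 37C exposure to compounds plus 17beta-estradiol at 0.1 nM final. Cells were VM7Luc4E2 with endogenous ER-alpha and an ERE-driven luciferase, pre-cultured 5 days in hormone-depleted medium.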

[6] = qHTS assay to identify small molecule HDAC inhibitors (AID 1259364); also: top concentration of the series differs between compounds; nearly all actives have a fitted effect of over 45% in size
Outline: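 Luminescence read after 30 min room-temperature HDAC-Glo incubation measures cellular class I/II HDAC activity. Compounds were applied for 2 hr at 37 C to HCT-116 wild-type cells seeded the day before.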

[7] = qHTS assay to identify small molecule HDAC inhibitors - cell viability counter screen (AID 1259365); also: series mostly up to about 92 µM; nearly all actives have a fitted effect of over 50% in size
Outline: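 HCT-116 (wild type), 1,500 cells/well, overnight 37C/5% CO2; compound in DMSO 2hr; CellTiter-Glo 30min RT; luminescence read.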

[8] = qHTS assay to identify small molecule agonists of the sonic hedgehog signaling (Shh) pathway - cell viability counter screen (AID 1259366); also: nearly all actives have a fitted effect of over 50% in size
Outline: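 CellTiter-Fluor fluorescence read-out, 1 hr at 37C, added after 23hr compound exposure. Cells: 3T3 Gli1-Luc, an NIH/3T3 clone with stably integrated Gli1-Luc reporter, plated 4hr before compound.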

[9] = qHTS assay to identify small molecule antagonists of the sonic hedgehog signaling (Shh) pathway - cell viability counter screen (AID 1259367); also: nearly all actives have a fitted effect of over 55% in size
Outline: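 CellTiter-Fluor signal in conditioned medium-stimulated 3T3 Gli1-Luc cells, 23 hr compound exposure, 37C.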

[10] = qHTS assay to identify small molecule agonists of the sonic hedgehog signaling (Shh) pathway (AID 1259368; calls by dose curve;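 also: NIH/3T3-derived 3T3Gli1-Luc cells carrying a stable Gli1-driven firefly luciferase reporter; series mostly up to about 92 µM; nearly all actives have a fitted effect of over 15% in size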)
Outline: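 Luminescence was read after 30 min at room temperature with luciferase reagent. Before that, 3T3Gli1-Luc cells (NIH/3T3 clone, stable Gli1-Luc reporter; 2,000/well) were exposed to compounds for 24 hr at 37C, 5% CO2, compounds being added 4 hr post-plating.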

[11] = qHTS assay to identify small molecule antagonists of the sonic hedgehog signaling (Shh) pathway (AID 1259369; calls by dose curve; also: nearly all actives have a fitted effect of over 45% in size; also: potency is read from the fitted curve at half-maximal effect)
Outline: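 Antagonist mode: compound added to 3T3 Gli1-Luc cells followed by conditioned-medium stimulation, 24 h at 37 C, 5% CO2. Inhibition taken as loss of Gli1-driven luciferase luminescence.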

[12] = qHTS assay to identify small molecule agonists of the androgen receptor (AR) signaling pathway in the presence of an antagonist - cell viability counter screen (AID 1259379);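 also: MDA-kb2 human breast cancer cells carrying an MMTV luciferase reporter; series mostly up to about 92 µM; nearly all actives have a fitted effect of over 25% in size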
Outline: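 Cytotoxicity counter-screen run in the same wells as the nilutamide-challenged (3.0 µM final) AR agonist assay in MDA-kb2 cells. Compounds tested at 15 concentrations for 16 h, 37 °C without CO2; CellTiter-Fluor fluorescence read.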

[13] = qHTS assay to identify small molecule agonists of the estrogen receptor beta (ER-beta) signaling pathway - cell viability counter screen (AID 1259380); also: nearly all actives have a fitted effect of over 30% in size
Outline: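 Cell viability counter screen: CellTiter-Glo luminescence (30 min, room temperature) measured in the same wells as the beta-lactamase readout, after 16 hr compound exposure at 37C of ER-beta-bla HEK293T cells in 2% charcoal-stripped FBS medium.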

[14] = biological target: Androgen receptor (Homo sapiens) (UniProt P10275); test: qHTS assay to identify small molecule agonists of the androgen receptor (AR) signaling pathway in the presence of an antagonist (AID 1259381; calls by dose curve; also: nearly all actives have a fitted effect of over 15% in size)
Outline: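 Agonist-mode confirmation run against 3.0 uM final nilutamide: compounds titrated at 15 concentrations onto MDA-kb2 MMTV-luciferase reporter cells. Luminescence measured with ONE-Glo following 16 hr incubation, 37C, 0% CO2.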

[15] = qHTS assay to identify small molecule antagonists of the estrogen receptor beta (ER-beta) signaling pathway - cell viability counter screen (AID 1259382);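 also: HEK293T cells carrying ER-beta-UAS-bla reporter stimulated with estradiol; series mostly up to about 92 µM; nearly all actives have a fitted effect of over 55% in size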
Outline: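 Cytotoxicity was measured in the same wells by CellTiter-Glo luminescence after 30 min at room temperature. Cells were ER-beta-bla HEK293T in charcoal-stripped serum, given compound together with 1 nM E2 and incubated 16 h at 37C.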

[16] = biological target: Estrogen receptor (Homo sapiens) (UniProt P03372); test: qHTS assay to identify small molecule agonists of the estrogen receptor alpha (ER-alpha) signaling pathway in the presence of an antagonist (AID 1259383; calls by dose curve; also: nearly all actives have a fitted effect of over 15% in size; also: potency is read from the fitted curve at half-maximal effect; as to activation: top concentration of the series differs between compounds)
Outline: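 Agonist-mode confirmation run in the presence of 10.0nM (final) ICI-182,780 antagonist. The reporter was ERE-driven luciferase in VM7Luc4E2 cells, grown in charcoal-stripped serum. Cells were exposed to 15-concentration compound series for 22hr, then ONE-Glo luminescence was read.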

[17] = qHTS assay to identify small molecule agonists or antagonists of the thyroid stimulating hormone receptor (TSHR) signaling pathway - wild type cell line counter screen (AID 1259384; calls by dose curve)
Outline: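 Counter screen in untransfected Hek293: compounds (15-point titration, triplicate) plus phosphodiesterase inhibitor Ro20-1724 added after 18 h plating; 30 min RT. Intracellular cAMP via competitive d2/cryptate immunoassay, 1 h incubation.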

[18] = biological target: Estrogen receptor beta (Homo sapiens) (UniProt Q92731); test: qHTS assay to identify small molecule agonists of the estrogen receptor beta (ER-beta) signaling pathway (AID 1259377; active = well fitted activation curve with a large enough effect in the signal ratio in the repeat runs, not every such curve was filed as active; the % refers to the signal ratio)
Estrogen receptor beta (Homo sapiens), sequence (Q92731 whole entry, looked up): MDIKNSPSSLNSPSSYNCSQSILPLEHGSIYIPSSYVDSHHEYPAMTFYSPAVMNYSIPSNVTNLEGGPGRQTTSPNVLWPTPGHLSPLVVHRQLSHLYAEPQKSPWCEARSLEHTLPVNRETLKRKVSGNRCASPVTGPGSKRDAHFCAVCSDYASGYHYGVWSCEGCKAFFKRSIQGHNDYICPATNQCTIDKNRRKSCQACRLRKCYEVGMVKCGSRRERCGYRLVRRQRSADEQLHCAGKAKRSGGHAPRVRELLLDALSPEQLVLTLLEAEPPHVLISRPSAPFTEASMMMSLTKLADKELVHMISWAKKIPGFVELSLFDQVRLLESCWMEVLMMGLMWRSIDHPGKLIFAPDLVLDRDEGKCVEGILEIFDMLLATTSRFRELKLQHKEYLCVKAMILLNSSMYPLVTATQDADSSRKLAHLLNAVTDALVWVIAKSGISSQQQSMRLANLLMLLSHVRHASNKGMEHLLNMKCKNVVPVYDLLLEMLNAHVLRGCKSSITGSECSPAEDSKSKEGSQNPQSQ
Outline: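 Beta-lactamase reporter readout: fluorescence of LiveBLAzer B/G FRET substrate after 2 h at room temperature, following 16 h compound treatment of ER-beta-UAS-bla HEK293T cells at 37C in 2% charcoal-stripped FBS medium.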

[19] = biological target: Estrogen receptor beta (Homo sapiens) (UniProt Q92731); test: qHTS assay to identify small molecule antagonists of the estrogen receptor beta (ER-beta) signaling pathway (AID 1259378; active = well fitted inhibition curve with a large enough effect in the signal ratio in the repeat runs, not every such curve was filed as active; the % refers to the signal ratio)
Outline: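 Antagonist mode: compounds added to beta-lactamase reporter HEK293T ER-beta-UAS cells stimulated with E2 (1nM final), 16 hr at 37C. LiveBLAzer B/G FRET substrate, 2 hours room temperature, fluorescence read-out.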

[20] = qHTS assay to identify small molecule phospholipidosis (PLD) inducers (AID 1259344; active = well fitted curve in the direction sought with a large enough effect; an effect the other way counts as inactive or inconclusive)
Outline: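 Accumulated phospholipid, stained red by LipidTOX during 24 h compound treatment of HepG2 cells at 37 C, is quantified from images as pit number and intensity, normalised per cell using Hoechst-stained nuclei.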

Compound	Potency [1]	outcome [2]	Potency [3]	Potency [4]	Potency [5]	Potency [6]	outcome [7]	Potency [8]	Potency [9]	outcome [10]	Potency [11]	Potency [12]	Potency [13]	Potency [14]	Potency [15]	Potency [16]	outcome [17]	Potency [18]	outcome [19]	Potency [20]
BrCc1ccc(Br)cc1	inactive	inactive	inactive	inactive	inactive	inactive	inactive	inactive	inactive	inactive	inactive	inactive	inactive	inactive	inactive	inactive	inactive			
COC(=O)c1ccc(CBr)cc1	inactive	inactive	inactive	inactive	inactive		inactive		inactive	inactive		inactive	inactive	inactive	inactive	12.3 µM (active)	inactive	inactive	inactive	
CCNc1nc(NCC)nc(SC)n1	inactive	inactive	inactive		inactive	inactive	inactive	inactive	inactive	inactive		inactive	inactive		inactive	inactive		inactive	inactive	
C=C(Cl)CCl	inactive	inactive	inactive		inactive	inactive	inactive	inactive	inactive	inactive	inactive	inactive	inactive		inactive	inactive	inactive	inactive		
CCCN1CCC[C@@H]2Cc3[nH]ncc3C[C@H]21	inactive	inactive	inactive			inactive	inactive	inactive	inactive	inactive	inactive	inactive	inactive		inactive	inactive	inactive	inactive	inactive	inactive
CCCC(C)C1(CC)C(=O)N=C(S)NC1=O (stereo not given)	inactive	inactive	inactive			inactive	inactive		inactive	inactive	inactive	inactive	inactive		inactive					inactive
CCOP(=S)(OCC)Oc1ccc(Cl)cc1Cl	inactive	inactive	inactive		inactive	inactive	inactive	inactive	inactive	inactive	inactive	inactive	inactive		inactive	inactive	inactive	inactive	inactive	
CCCC(C)(COC(N)=O)COC(N)=O	inactive	inactive	inactive			inactive	inactive	inactive	inactive	inactive	25.8 µM (active)	inactive	inactive		inactive		inactive	inactive	inactive	inactive
CS(=O)(=O)Cl	inactive	inactive	inactive		inactive	inactive	inactive	inactive	inactive	inactive	inactive	inactive	inactive		inactive	inactive		inactive	inactive	
N#CN=C1SCCN1Cc1ccc(Cl)nc1	inactive	inactive	inactive		inactive	inactive	inactive	inactive	inactive	inactive	inactive	inactive	inactive		inactive	inactive	inactive			
O=C(NC(O)C(Cl)(Cl)Cl)NC(O)C(Cl)(Cl)Cl (stereo not given)	inactive	inactive	inactive			inactive	inactive	inactive	inactive	inactive		inactive	inactive		inactive	inactive		inactive	inactive	inactive
CCC1(c2cccc(O)c2)CCCCN(C)C1 (stereo not given)	inactive	inactive	inactive			inactive	inactive	inactive		inactive		inactive	inactive		inactive		inactive			inactive
CC[C@@H](CO)NC(=O)[C@@H]1C=C2c3cccc4c3c(cn4C)C[C@H]2N(C)C1	inactive	inactive	inactive		inactive	inactive		inactive	inactive	inactive	inactive	inactive	inactive		inactive	inactive		inactive	inactive	inactive
C/C=C/CC#N	inactive	inactive	inactive		inactive	inactive	inactive	inactive	inactive	inactive	inactive	inactive	inactive		inactive	inactive	inactive	inactive	inactive	
CC(C)(C)c1cc(O)ccc1O	inactive	inactive	inactive			inactive	inactive	inactive	inactive	inactive	7.7 µM (active) and 3.86 µM (active)	inactive	inactive		inactive	inactive				inactive
O=C1CC(=O)NC(=O)N1	inactive	inactive	inactive		inactive	inactive	inactive	inactive	inactive	inactive	inactive	inactive	inactive		inactive	inactive	inactive	inactive	inactive	
NCCOS(=O)(=O)O	inactive	inactive	inactive		inactive	inactive	inactive	inactive	inactive	inactive	inactive	inactive	inactive		inactive	inactive	inactive	inactive	inactive	
